The values that follow come from PubChem BioAssay (NCATS).

Each structure is given as a SMILES string. Records with an inconclusive call do not appear. Activity calls are given as the source filed them. Calls come from the whole dose curve.
Potency is the fitted concentration of half-maximal effect.

A short description of the experiment: Cell Viability - BJ (AID 421).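 Note: cells exposed to compound for 40 hours at 37 °C before readout.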 As to conditions: BJ fibroblast viability, qHTS. From the text: NIH Chemical Genomics Center [NCGC]
NIH Molecular Libraries Screening Centers Network [MLSCN]
National Institutes of Environmental Health Sciences [NIEHS]
National Toxicology Program [NTP]
We have developed a 1536-well cell-based assay for quantitative high throughput screening (qHTS) against a number of cell lines to determine in vitro cytotoxicity of small molecules. This particular assay uses the BJ cell line from ATCC which is derived from normal human foreskin fibroblasts.
NCGC Assay Protocol Summary:
The CellTiter-Glo luminescent cell viability assay (Promega) is a homogeneous method to measure the number of viable cells in culture. The end point readout of this assay is based on quantitation of intracellular ATP, an indicator of metabolic activity, using the luciferase reaction. Luciferase catalyzes the oxidation of beetle Luciferin to oxyluciferin and light in the presence of ATP. The luminescent signal is proportional to amount of ATP present.
Using the CellTiter-Glo luminescent cell viability assay, the amount of cellular ATP was measured in the BJ cell line with complete culture medium following compound treatment for 40 hours. The assay was performed in opaque white Kalypsys 1536-well plates. In the screen, tamoxifen and doxorubicin were used as positive controls. Library compounds were measured for their ability to cause acute toxicity in the cell line, as reflected by a decrease in intracellular ATP levels, in a concentration-dependent manner. Data were normalized to the controls for basal activity (DMSO only) and 100% inhibition (100 uM tamoxifen). AC50 values were determined from concentration-response data modeled with the standard Hill equation.
qHTS protocol fo CellTiter Glo BJ cellular assay
[Step] [Parameter] [Value] [Description]
1. Reagent; 5 uL; 1500 BJ cells/well
2. Time; 5 hr; 37 °C incubation
4. Controls; 23 nL; Tamoxifen 0.34 uM to 100 uM & Doxorubicin 0.02 nM to 100 uM
5. Time; 40 hr; 37 °C incubation
6. Reagent; 5 uL; CellTiter Glo reagent
7. Time; 20 min; Room Temperature
8. Detection; Luminescence; Viewlux plate reader
Keywords: cell viability, cytotoxicity, BJ cell line, luminescence, NTPHTS, NTPHTS_NCGC, NIEHS, EPA, DSSTox, MLSMR, MLSCN, NIH Roadmap, qHTS, NCGC
Take `C/C=C/c1ccc2c(c1)OCO2`: the Potency was > 92 µM (inactive).

In the case of `Clc1nc(Cl)nc(Nc2ccccc2Cl)n1`, the Potency was > 92 µM (inactive).

For the compound `CC(C)(OO)c1ccccc1`, the Potency was > 92 µM (inactive).

As for `ClC(Cl)=C(c1ccc(Cl)cc1)c1ccc(Cl)cc1`, the Potency was > 92 µM (inactive).

`O=C(Cl)/C=C/C(=O)Cl`: the Potency is > 92 µM (inactive).

As to `C1CCC2CCCCC2C1` (stereo not given), the Potency was > 92 µM (inactive).

Regarding `C[N+](C)(C)Cc1ccccc1`, the Potency was > 92 µM (inactive).

Consider `CC(O)CCl` (stereo not given), for which the Potency was > 92 µM (inactive).

Regarding `Cc1cccc(C#N)c1`, the Potency is > 92 µM (inactive).

Consider `[O-][Br+2]([O-])O`, for which the Potency was > 92 µM (inactive).

For the compound `CCNc1nc(Cl)nc(NC(C)C)n1`, the Potency was > 92 µM (inactive).

Turning to `O=[N+]([O-])c1ccc(Cl)c(Cl)c1`, the Potency is > 92 µM (inactive).

As to `CCOP(=S)(OCC)SCSC(C)(C)C`, the Potency is > 92 µM (inactive).

Consider `O=C1C(Cl)=C(Cl)C(=O)C(Cl)=C1Cl`, for which the Potency is 50.5 µM (active).

Turning to `Brc1ccccc1`, the Potency was > 92 µM (inactive).

Consider `CCCOC(=O)c1ccccc1C(=O)OCCC`, for which the Potency was > 92 µM (inactive).

Regarding `Cc1ccc2ccccc2c1`, the Potency was > 92 µM (inactive).

With `OCC1CO1` (stereo not given), the Potency was > 92 µM (inactive).

Regarding `C=CC(N)=O`, the Potency is > 92 µM (inactive).

`Clc1cc(Cl)c(-c2cc(Cl)c(Cl)cc2Cl)cc1Cl`: the Potency is > 92 µM (inactive).

Turning to `O=C=NC1CCCCC1`, the Potency was > 92 µM (inactive).

Regarding `ClC(Cl)=C(Cl)Cl`, the Potency was > 92 µM (inactive).

On to `Nc1ccccc1Cl`, for which the Potency is > 92 µM (inactive).

On to `C=CC(=O)OCC`, for which the Potency is > 92 µM (inactive).

As for `CCCCCCCC(=O)Cl`, the Potency is > 92 µM (inactive).

As to `c1ccc(-c2ccccc2)cc1`, the Potency was > 92 µM (inactive).

As for `ClC(Cl)(Cl)c1ccccc1`, the Potency is > 92 µM (inactive).

With `O=C(Cl)C(Cl)(Cl)Cl`, the Potency is > 92 µM (inactive).

With `CCCSC(=O)Cl`, the Potency was > 92 µM (inactive).

Take `S=C=Nc1cccc2ccccc12`: the Potency was > 92 µM (inactive).

`CCN(CC)c1ccccc1`: the Potency is > 92 µM (inactive).

As to `C=CC1CC=CCC1` (stereo not given), the Potency is > 92 µM (inactive).

For the compound `C=CCc1ccc2c(c1)OCO2`, the Potency is > 92 µM (inactive).

Regarding `Clc1ccc2ccccc2c1`, the Potency was > 92 µM (inactive).

As for `CCOCN(C(=O)CCl)c1c(C)cccc1CC`, the Potency is 22.8 µM (active).

In the case of `Brc1ccc(Oc2cc(Br)c(Br)cc2Br)c(Br)c1`, the Potency was > 92 µM (inactive).

In the case of `C=CCOC(=O)c1ccccc1N`, the Potency was > 92 µM (inactive).

In the case of `COc1ccc(N)cc1`, the Potency was > 92 µM (inactive).

Regarding `CCCC(=O)Cl`, the Potency is > 92 µM (inactive).

In the case of `C=CC(C)=O`, the Potency is > 92 µM (inactive).
